Results: PubChem BioAssay AID493170 (National Center for Advancing Translational Sciences (NCATS), 2011)
Results filed as inconclusive are left out. Activity calls are given as the source filed them. Calls follow the shape of the dose curve; as a rule, active = well fitted inhibition curve with a large enough effect; inconclusive = small, poorly fitted or top-dose-only effect, or effect the other way; inactive = flat fitted curve, though single readings scatter.

Biological target: Ubiquitin carboxyl-terminal hydrolase 2 (Homo sapiens) (UniProt O75604)
Experiment: Ub-rhodamine 110 based assay for inhibitors Ubiquitin-specific Protease USP2a; also: nearly all actives have a fitted effect of over 50% in size
Conditions: USP2a Ub-rhodamine110 cleavage, fluorescence; series mostly up to 38.3 µM
How it was run: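 Kinetic fluorescence (485/531 nm) read each minute over 7 min after adding Ub-Rhod110 (150 nM final) to USP2a (5 nM final). The enzyme had 30 min RT exposure to compounds beforehand in Tris pH 8.0 buffer with CaCl2, CHAPS and beta-ME.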
Potency is read from the fitted curve at half-maximal effect.

Sequence of Ubiquitin carboxyl-terminal hydrolase 2 (Homo sapiens) (O75604 whole entry, looked up): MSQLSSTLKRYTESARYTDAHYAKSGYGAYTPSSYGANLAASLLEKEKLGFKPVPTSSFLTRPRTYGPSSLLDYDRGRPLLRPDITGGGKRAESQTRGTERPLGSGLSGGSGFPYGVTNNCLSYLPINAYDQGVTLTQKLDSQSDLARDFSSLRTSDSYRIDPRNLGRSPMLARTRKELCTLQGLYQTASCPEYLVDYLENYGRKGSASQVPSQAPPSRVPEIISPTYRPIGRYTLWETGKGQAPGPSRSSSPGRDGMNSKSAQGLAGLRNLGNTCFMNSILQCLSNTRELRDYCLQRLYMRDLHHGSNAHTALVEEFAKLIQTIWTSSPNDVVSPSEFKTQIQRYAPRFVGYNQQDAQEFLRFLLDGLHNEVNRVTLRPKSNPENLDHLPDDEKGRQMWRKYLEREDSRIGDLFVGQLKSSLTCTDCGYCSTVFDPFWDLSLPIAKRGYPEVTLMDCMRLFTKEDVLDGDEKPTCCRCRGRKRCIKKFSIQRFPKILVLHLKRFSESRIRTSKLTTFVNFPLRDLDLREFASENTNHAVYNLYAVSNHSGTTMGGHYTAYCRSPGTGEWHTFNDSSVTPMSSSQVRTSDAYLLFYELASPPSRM

Potency, inactive:
CC1(C)CC(=O)C2=C(C1)N(Cc1ccco1)C(=O)NC2(C(F)(F)F)C(F)(F)F
Cc1noc(C)c1NC(=O)Nc1ccc2c(c1)C(=O)N([C@H](C)CO)C[C@H](C)[C@@H](CN(C)S(=O)(=O)c1ccccc1)O2
COc1ccccc1NC(=O)N1CCN(c2ccccn2)CC1
C=CCOc1cccc(C2C(C(=O)c3ccco3)=C(O)C(=O)N2CCN(CC)CC)c1 (stereo not given)
O=C(O)CC1(CC(=O)Nc2ccc3ccccc3c2)CCCCC1
c1ccc(CN2CCN(CCOCCOc3cccc4ccccc34)CC2)cc1
O=C(CC(C(=O)O)C1CCCO1)NCCc1ccc2c(c1)OCO2 (stereo not given)
CCOC(=O)N1CCN(C(=O)c2cc3c(ccc4ccccc43)oc2=O)CC1
O=C1CC(Nc2ccc(N3CCOCC3)cc2)C(=O)N1c1cccc(C(F)(F)F)c1 (stereo not given)
CCN(CC(=O)Nc1ccc(NC(C)=O)cc1)C(=O)c1ccc(N2CCC(C)CC2)c([N+](=O)[O-])c1
FC(F)(F)C1=Nc2cccc3cccc(c23)N1
COC(=O)c1cc2sc(Cl)cc2n1Cc1nc(-c2ccccc2)oc1C

Potency, active:
Cc1cc(=O)n2[nH]c(-c3sccc3-n3c(C)ccc3C)cc2n1 10 µM
C[C@@H]1CN([C@H](C)CO)C(=O)Cc2cc(NS(=O)(=O)c3ccc(Cl)cc3)ccc2O[C@H]1CN(C)Cc1ccc(C(F)(F)F)cc1 10 µM
N#Cc1c(NC(=O)CSc2ncnc3sccc23)oc(-c2ccco2)c1-c1ccco1 3.98 µM
